In the library only some 19% were active in any assay of this set; here they are far more common.
IL-1B inflam inh – inhibitors of inflammasome signaling (IL-1 beta secretion). THP-1 LPS/ATP IL-1B secretion, AlphaLISA, 16 h; hits give low values. activity change, % at 57.5 µM. 360,000 compounds, 4.7% hits. AID 743279; in the data active = activity change below about -50%; inconclusive = mostly about -30% to -49%
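THP-1 cells pretreated 1 hr with compounds (up to 57.5 uM final), then stimulated with LPS (250 ng/mL final) plus ATP (1.25 mM final); secreted IL-1B measured by AlphaLISA after 16 hr, decreased signal indicating inhibition.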
TDP1 block – TDP1 (human) enzyme inhibition; Q9NUW8; recombinant TDP1, AlphaScreen DNA substrate cleavage; Potency, µM (highest dose often 130 µM), for the others: at the highest dose activity change, negative = inhibition, usual class: inhibitors; 350,000 compounds, 0.28% hits; AID 485290; also: potency is read from the fitted curve at half-maximal effect; nearly all actives have a fitted effect of over 40% in size
Target sequence (Q9NUW8 whole entry, looked up): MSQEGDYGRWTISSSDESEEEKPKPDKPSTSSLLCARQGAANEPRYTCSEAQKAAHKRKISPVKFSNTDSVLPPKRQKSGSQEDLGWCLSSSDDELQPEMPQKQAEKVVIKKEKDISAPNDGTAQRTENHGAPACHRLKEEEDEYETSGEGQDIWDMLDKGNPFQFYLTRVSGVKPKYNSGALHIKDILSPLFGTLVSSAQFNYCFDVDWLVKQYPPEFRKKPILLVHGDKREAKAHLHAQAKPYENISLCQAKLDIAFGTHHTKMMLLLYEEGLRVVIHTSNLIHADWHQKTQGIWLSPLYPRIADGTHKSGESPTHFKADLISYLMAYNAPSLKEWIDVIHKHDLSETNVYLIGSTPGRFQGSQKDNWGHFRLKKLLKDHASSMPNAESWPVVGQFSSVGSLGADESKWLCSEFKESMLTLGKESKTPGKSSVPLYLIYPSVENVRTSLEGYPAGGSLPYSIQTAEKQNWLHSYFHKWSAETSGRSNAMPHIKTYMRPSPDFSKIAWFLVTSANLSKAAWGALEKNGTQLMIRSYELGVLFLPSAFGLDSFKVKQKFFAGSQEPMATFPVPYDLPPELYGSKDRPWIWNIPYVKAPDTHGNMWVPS
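Compounds were preincubated with Tdp1 (1 nM final) for 15 min at room temperature before substrate (15 nM final) started a 5 min reaction; beads (10 ug/ml final) were then added for 10 min before AlphaScreen detection.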
Giardia killer – kills Giardia lamblia | Giardia lamblia trophozoite viability | 340,000 compounds, 0.15% hits | activity change, % at 7.66 µM, hits read low; in the data active = activity change below about -80%; inconclusive = between about -30% and that limit;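 also: parasites exposed to compound for two days anaerobically before the ATP read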
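Trophozoites 100 cells/well + cpd; 48 hrs, 37 deg C, anaerobic. ATPLite 1-Step added, 15-30 min RT, luminescence read (ATP-based viability).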
TDP1 cell CPT – growth inhibition of DT40 Tdp1-/-;hTDP1 cells with camptothecin (screen for TDP1 inhibitors); chicken DT40 Tdp1-/-;hTDP1 cells + 20 nM CPT, ATP luminescence, 48 h; Potency, µM (top dose mostly 46.2 µM), inactives show at the top dose activity change, negative = growth inhibition, most hits filed as inhibitors; 420,000 compounds, 12% hits; AID 686979; also: potency is read from the fitted curve at half-maximal effect; nearly all actives have a fitted effect of over 55% in size
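Chicken DT40 Tdp1-/- cells stably complemented with human TDP1 were seeded at 400 cells/well in medium containing 20 nM camptothecin, exposed to pin-transferred compounds, and grown at 37 °C for at least 48 hr. Viability was read as ATP luminescence.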
ELG1 repair inh – blocks ELG1-dependent DNA repair in HEK293T cells. HEK293T ELG1-luciferase reporter, luminescence, 16 h; DNA damage induced by 5-fluorouridine. Potency, µM (doses to about 46.1 µM), inactives show at the top dose activity change, negative = inhibition, most hits filed as inhibitors. 330,000 compounds, 2.3% hits. AID 504467; also: potency is read from the fitted curve at half-maximal effect; nearly all actives have a fitted effect of over 55% in size
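Luminescence from the luciferase reporter, measured 30 min after ONE-Glo reagent at room temperature, was the read-out. Beforehand, 2,000 cells per well were exposed for 16 hr at 37 °C to 5-fluorouridine together with compound or vehicle.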
DT40 TDP1 no CPT – qHTS for Inhibitors of human tyrosyl-DNA phosphodiesterase 1 (TDP1): qHTS in cells in absence of CPT. DT40 Tdp1-/- hTDP1 cells, no CPT, ATP luminescence, 48 h. Potency, µM (highest dose often 46.2 µM), without a hit: at the top dose activity change, negative = growth inhibition, hits mostly inhibitors. 420,000 compounds, 15% hits. AID 686978, 2013; also: potency is read from the fitted curve at half-maximal effect; nearly all actives have a fitted effect of over 55% in size
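Growth of hTDP1-complemented DT40 Tdp1-knockout cells is measured by ATP luminescence after at least 48 hr compound exposure at 37 °C, with DMSO substituting for the 20 nM CPT used in the parallel screen.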
* hit, by the source's call; i = inactive; ? = inconclusive; / = no result shown; [ ] = another dose, or the depositor's remark. Unless noted, calls follow the shape of the dose curve; as a rule, active = well fitted curve in the direction sought with a large enough effect; inconclusive = small, poorly fitted or top-dose-only effect, or another doubt; inactive = no such curve, though single readings can be large; an effect the other way counts as inactive or inconclusive. % is scaled to controls: 0 for no effect and ±100 for the full control effect.

SMILES | IL-1B inflam inh | TDP1 block | Giardia killer | TDP1 cell CPT | ELG1 repair inh | DT40 TDP1 no CPT
COc1ccccc1OCC(=O)NCC1CCCN(C(=O)c2ccccc2C(C)=O)C1 (stereo not given) | -6.7 | -2.4%[56.1 µM] | 0.9 | 7.6% | 14.7% | 3.0%
COc1ccc(NC(=O)COc2cccc3c2CCN(C)C3=O)c(OC)c1 | 0.0 | 5.8% | -1.9 | 13µM* | -9.8% | ?
COc1ccccc1CNC(=O)CN(C)c1nn2c(=O)cc(C)nc2s1 | / | 0.0% | / | ? | / | -7.5%
CCOC(=O)C1CCCN(S(=O)(=O)CCNC(=O)c2ccc3c(c2)OCO3)C1 (stereo not given) | -72.9* | 7.5% | 13.0 | -0.8% | -4.4% | -5.5%
Cc1ccc(CN2CCC[C@]3(N[C@H](c4ccc(C(F)(F)F)cc4)[C@@H]4C(=O)N(C)C(=O)[C@@H]43)C2=O)cc1 | 4.9 | / | / | ? | / | ?
CC(=O)N1CCCc2ccc(NC(=O)c3ccc(OC(C)C)cc3)cc21 | / | -1.2% | / | ? | / | 16.4µM*
O=C(Nc1cc(Sc2ccccn2)cc([N+](=O)[O-])c1)c1ccc([N+](=O)[O-])cc1 | -75.7* | 8.6% | 45.6 | ? | ? | 2.06µM*
COc1ccccc1N1CCN(Cc2nc(N)nc(Nc3ccc(C)c(Cl)c3)n2)CC1 | -15.0 | 13.4% | 2.1 | 14.6µM* | 14.6µM* | 9.2µM*
Cc1nn(Cc2noc(C(=O)NCc3ccccn3)n2)c(C)c1Br | 13.7 | 0.6% | ? | 3.2% | 15.8% | 9.0%
NC(N)=NCCC[C@H](N)C(=O)N1CCC[C@H]1C(=O)N1CCC[C@H]1C(=O)NCC(=O)N[C@@H](Cc1ccccc1)C(=O)N[C@@H](CO)C(=O)N1CCC[C@H]1C(=O)N[C@@H](Cc1ccccc1)C(=O)O | / | 7.5% | / | / | / | /
CCOc1ccccc1CNC(=O)CCCN1C(=O)COc2ccc(C)cc21 | / | -7.6% | / | ? | / | 18.4µM*
CC(=O)Nc1ccc2c(c1)OCCOCCOc1cc(NC(C)=O)ccc1OCCO2 | 35.2 | -7.7% | 1.6 | ? | -4.1% | ?
CCc1nc2ccc(C(=O)NCc3ccc4c(c3)OCO4)cn2c1N(C)CCC(C)C | 0.0 | / | / | ? | / | 14.6µM*
CC1CC(C)(C)NC(=S)N1CC(=O)NCc1ccc2c(c1)OCO2 (stereo not given) | 1.3 | 1.2% | ? | -1.3% | 13.4% | -25.9%
O=C(NCCN1C(=O)S/C(=C/c2cccnc2)C1=O)c1ccc(S(=O)(=O)N2CCCC2)cc1 | 25.6 | / | ? | -24.4% | / | ?
Cc1ccc(NC(=O)C(C)SCC(=O)Nc2ccc(F)cc2)cc1S(=O)(=O)N1CCOCC1 (stereo not given) | -2.5 | / | 7.2 | ? | -21.5% | -23.7%
O=C(CSc1nc2c(cnn2-c2cccc(Cl)c2)c(=O)[nH]1)NCC1CCCO1 (stereo not given) | 14.2 | -4.5% | 17.8 | 7.3% | 20.5% | 20.5%
N/C(=N\OC(=O)CCCc1ccccc1)c1cccnc1 | 14.0 | -3.5% | -8.5 | -4.5% | 14.6% | -11.0%
Cc1ccc(NC(=O)c2cc(-c3ccc(C)o3)nc3ccccc23)cc1 | 19.3 | 2.0% | -17.0 | ? | 1.2% | ?
Cc1nn(-c2ccccc2)c(Cl)c1/C=C/C(=O)c1ccccc1 | -94.7* | 3.9% | -2.7 | ? | ? | ?
O=CNc1cc(-c2ccc(C(=O)NC3CC3)cc2)cn2c(-c3ccc(F)cc3)cnc12 | -77.9* | / | / | 23.1µM* | / | 23.1µM*
O=S1(=O)c2c(F)cccc2OC(COc2ccccc2)CN1CCc1ccc(F)cc1 (stereo not given) | -20.1 | / | 5.6 | ? | / | 16.4µM*
CCc1cccc(NC(=O)Cn2c(=O)c(C(F)(F)F)nc3ccccc32)c1 | / | 0.0% | / | -18.6% | / | 6.1%
N=c1n(Cc2ccccc2Cl)c2ccccc2n1CC(O)c1ccco1 (stereo not given) | -3.6 | 1.2% | -2.9 | -27.4% | ? | ?
COc1ccccc1CCNC(=O)c1cc(C2CC2)nc2c1cnn2C(C)C | -10.9 | -3.3% | 4.0 | ? | -8.6% | 23.1µM*
SMILES | IL-1B inflam inh | TDP1 block | Giardia killer | TDP1 cell CPT | ELG1 repair inh | DT40 TDP1 no CPT
COCCCn1c(=N)c(C(=O)NCc2cccnc2)cc2c(=O)n3cccc(C)c3nc21 | / | / | / | -27.9% | / | ?
Cc1ccc(CNC(=O)CN2C(=O)CSc3ccc(S(=O)(=O)N4CCCCC4)cc32)cc1 | ? | 3.1% | 2.6 | -25.9% | -5.8% | 8.2%
CC(C)(C)c1nnc2sc(SCC(=O)c3cccs3)nn2c1=O | -19.4 | 3.9% | 6.1 | ? | 15.5% | 25.9µM*
CC1CCCCN1C(=O)CSc1c2c(nc3cc(Cl)ccc13)CCCC2 (stereo not given) | / | 6.4% | / | ? | / | 18.4µM*
CC(C)C(=O)Nc1nc(-c2ccc([N+](=O)[O-])cc2)cs1 | -16.2 | -8.2% | ? | 9.2µM* | ? | 4.61µM*
CC(C)(C)N(NC(=O)Nc1ccc(Cl)c(Cl)c1)C(=O)c1ccccc1 | -50.9* | 2.0% | 0.3 | 18.4µM* | -19.6% | 18.4µM*
CCCc1ccc(C(=O)NNC(=O)c2ccc(Br)cc2)cc1 | i | 0.6% | 3.0 | -1.1% | 0.9% | -12.4%
COc1ccccc1CN1CC2(CCN(C(=O)c3ccncc3)CC2)C1 | / | / | / | 18.9% | / | -11.1%
CCCNC(=O)CSc1nc(-c2ccc(OC)cc2)cc(C(F)(F)F)n1 | / | 4.7% | / | ? | / | ?
CCOC(=O)c1c(NC(=O)CSc2nnc(CNc3ccc(Cl)cc3)o2)sc(C)c1C | -8.6 | 6.7% | -20.1 | ? | -25.1% | 13µM*
CC(=O)NNC(=S)NC(=O)C(c1ccccc1)c1ccccc1 | 99.8 | 4.8% | ? | 8.2µM* | -20.0% | 16.4µM*
COc1cccc(CNC(=O)Cn2c(=O)cc(C)c3c(C)nn(C)c32)c1OC | / | -0.6% | / | 23.1µM* | / | 18.4µM*
COc1cc(-c2nc(-c3ccccc3)c(-c3cccs3)[nH]2)cc(OC)c1O | ? | 9.8% | -14.6 | ? | ? | ?
CCc1ccccc1N1C(=O)N(CC(=O)c2ccc(Cl)cc2)c2ccccc2S1(=O)=O | / | 3.4% | / | ? | / | ?
Cc1ccc(SCCN2CCC(C(C)(C)C)CCC2=O)cc1 (stereo not given) | 1.2 | / | 21.5 | 9.2µM* | ? | ?
Cc1ccc2nc(NCc3ccccc3)[nH]c2c1 | -72.7* | 0.0% | 6.4 | 4.11µM* | ? | 4.61µM*
CCN[C@@H]1C[C@H](N)[C@@H](OC2OC(CN)=CCC2N)[C@H](O)[C@H]1O[C@H]1OC[C@](C)(O)[C@H](NC)[C@H]1O (stereo not given in full) | / | / | / | 5.7% | / | -7.3%
Cc1cc(Oc2ccccc2)nc(SCC(=O)Nc2ccccc2)n1 | 1.8 | 4.0% | 14.9 | ? | -24.2% | -28.7%
CCCOc1ccc(N2C(=O)CC(N3CCN(c4ccc([N+](=O)[O-])cc4)CC3)C2=O)cc1 (stereo not given) | 5.7 | / | 8.2 | -2.1% | 2.06µM* | -45.8%
COC(=O)[C@@]12CCCCN1[C@H](c1ccc(-c3ccccc3)cc1)[C@H]1C(=O)N(C)C(=O)[C@H]12 | 9.3 | -0.9% | 3.1 | ? | ? | ?

Screening results deposited in PubChem by National Center for Advancing Translational Sciences (NCATS).
